Sampled rows, rich in hits. Any-hit rate of the full collection: about 2.5%.
Cruzain Triton: cruzain (T. cruzi) inhibition with detergent; P25779; purified cruzain, Z-FR-AMC fluorescence, 0.01% Triton; Potency, µM, for the others: max response, negative = inhibition, actives largely listed as inhibitors; 200,000 compounds, 0.43% hits; AID 1478;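 also: plate controls were neutral wells for no effect and buffer without enzyme for full effect; nearly all actives have a fitted effect of over 40% in size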
Target sequence (P25779 123-467 limits assumed): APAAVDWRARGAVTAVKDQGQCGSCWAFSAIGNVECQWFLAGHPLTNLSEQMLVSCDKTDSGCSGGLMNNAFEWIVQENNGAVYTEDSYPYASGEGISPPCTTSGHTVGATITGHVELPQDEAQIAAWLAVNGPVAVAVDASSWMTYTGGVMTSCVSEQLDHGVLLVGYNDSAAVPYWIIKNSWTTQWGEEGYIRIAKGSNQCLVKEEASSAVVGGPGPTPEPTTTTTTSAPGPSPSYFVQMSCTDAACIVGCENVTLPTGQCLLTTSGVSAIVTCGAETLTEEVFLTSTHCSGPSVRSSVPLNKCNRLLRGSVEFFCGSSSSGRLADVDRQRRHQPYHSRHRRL
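Read-out: AMC fluorescence (360 nm excitation, 450 nm emission), four reads over 2 min, first-to-third difference used. Conditions: cruzain 1.5 nM, Z-FR-AMC 2 uM, pH 5.5 acetate, 5 mM DTT, 0.01% Triton X-100.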
Cruzain inh noDet: blocks cruzain activity in detergent-free assay. P25779. purified cruzain, Z-FR-AMC fluorescence, no detergent. Potency, µM, inactives show max response, negative = inhibition, most hits filed as inhibitors. 200,000 compounds, 2.3% hits. AID 1476;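 also: plate controls were enzyme without inhibitor for no effect and buffer without enzyme for full effect; nearly all actives have a fitted effect of over 40% in size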
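Detergent-free condition (0.00005% Triton X-100) in acetate buffer pH 5.5 with DTT. 1.5 nM enzyme and compound were pre-mixed 15 min, then 2 uM Z-FR-AMC substrate added; reaction progress from fluorescence change between first and third reads (60 s).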
* marks the source's active call; other numbers are inactive results; u = inconclusive. Calls follow the shape of the dose curve; as a rule, active = well fitted curve in the direction sought with a large enough effect; inconclusive = small, poorly fitted or top-dose-only effect, or another doubt; inactive = no such curve, though single readings can be large; an effect the other way counts as inactive or inconclusive. Potency is read from the fitted curve at half-maximal effect.

SMILES | Cruzain Triton | Cruzain inh noDet
CCc1ccc2oc(-c3cccc(NC(=O)C(C)(C)Oc4ccc(Br)cc4)c3)nc2c1 | 2% | -26%
CC1=CC(C)(C)n2c(O)c(N=NC(N)=S)c3c(C)ccc1c32 | u | 20µM*
O=C(CSc1nc2ccccc2n1Cc1cccc(Cl)c1)N1CCN(c2ccc(F)cc2)CC1 | 8% | 10%
COc1cccc(/C=C/C(=O)OCC(=O)Nc2ccccc2Sc2ccccc2)c1 | -5% | -27%
CCOC(=O)c1c(NC(=O)Nc2ccc(F)cc2)sc(C(=O)N(C)C)c1C | -4% | 2%
O=C1NC(=Nc2ccc(Cl)cc2)/C(=C/c2ccco2)S1 | -21% | 5µM*
COC(=O)CSc1nnc(NC(=O)/C=C\c2ccc3c(c2)OCO3)s1 | 2% | -12%
Cc1ccc(NC(=O)CSc2nc3ccccc3nc2Cc2ccccc2F)cc1F | -1% | -18%
O=C(CSc1nc2ccccc2o1)Nc1nc2ccc(Br)cc2s1 | 1% | 10µM*
CCOC(=O)c1c(NC(=S)Nc2ccc(C)cc2)sc2c1CCC2 | -5% | u
COc1cc(NC(=O)c2cccs2)c(C(=O)OCC(=O)c2cc(C)n(-c3ccc(F)cc3)c2C)cc1OC | -2% | 4µM*
O=C(CNC(=O)/C(=C\c1ccc(Br)cc1)NC(=O)c1ccccc1)OCc1ccccc1 | 10µM* | u
COc1ccccc1CNC(=O)CC(c1ccc(OC)c(OC)c1)N1Cc2ccccc2C1=O (centres undefined) | -3% | -10%
CCCCOc1ccc(C2c3c(oc4ccc(C)cc4c3=O)C(=O)N2CCCN(C)C)cc1OCC (centres undefined) | -3% | 13%
CCOC(=O)Cc1ccc(NC(=O)N(C(C)C)C2CCN(C(C)=O)CC2)cc1 | -5% | 2%
CN(C)c1ccc(CNC(=O)C2CCN(Cc3cc4ccccc4n3Cc3ccccc3)CC2)cc1 | -7% | -8%
COc1ccc(C2C=C(C34CC5CC(CC(C5)C3)C4)NC(=S)N2)cc1 (centres undefined) | -3% | 25µM*
NC(=O)c1c(NC(NC(=O)c2ccco2)C(=O)c2ccc(Cl)cc2)sc2c1CCCC2 (centres undefined) | -12% | -15%
CC(=O)Nc1nc2ccccc2n1CCOc1ccccc1 | 0% | -7%
CCCc1cnc2c(c1SCC(=O)N1CCC(C)CC1)c(=O)n(C)c(=O)n2C | -2% | 14%
CCCCNC(=O)Cn1c(=O)cc(C)c2c(C)nn(-c3cccc(Cl)c3C)c21 | 1% | -17%
O=C(c1ccc(COc2c(F)c(F)c(F)c(F)c2F)o1)N1CCN(Cc2ccc3c(c2)OCO3)CC1 | 28µM* | u
CC1(OC(=O)c2cnc3ccccc3n2)C(=O)C=C2C=C(c3ccsc3)OC=C2C1=O (centres undefined) | 5% | -2%
CCN1C(=O)c2ccccc2Sc2ccc(NC(=O)Nc3ccc(Br)c(C)c3)cc21 | -2% | 7.9µM*
COc1cccc(C(=O)N2CCCCC2CCN2CCCCC2)c1 (centres undefined) | 1% | -1%
SMILES | Cruzain Triton | Cruzain inh noDet
CCN(CC)c1ccc(/C=N/NC(=O)c2cccc(S(=O)(=O)Nc3ccccc3OC)c2)c(O)c1 | -4% | 20µM*
O=C(COc1ccc2c(c1)OCO2)Nc1ccc2c(c1)oc1ccccc12 | -1% | 10µM*
CCCC(=O)Nc1cc(-c2nnc3c4ccccc4c(C)nn23)ccc1C | 0% | 11%
CCCCNC(=O)C1CCC(Cn2c(=O)c3sccc3n(CC(=O)Nc3ccccc3)c2=O)CC1 (centres undefined) | -1% | -9%
CCOC(=O)N1CCC(NC(=O)c2ccc3c(c2)N(Cc2ccc(F)cc2)C(=O)c2ccccc2S3=O)CC1 (centres undefined) | -2% | u
O=C(CCCn1c(=O)[nH]c2ccsc2c1=O)N1CCN(c2cccc(C(F)(F)F)c2)CC1 | -5% | u
COc1ccc(C2=NS(=O)(=O)N(C)C(C(=O)Nc3ccc(OC(F)(F)F)cc3)=C2)cc1 | -4% | 10µM*
COC(=O)N1C(C)=Cc2ccccc2C1CC(C)=O (centres undefined) | -2% | -6%
Cc1nc(/N=C(\N)NC(=O)c2ccccc2)nc2ccccc12 | -11% | 3%
O=C(CSc1nc(-c2cccs2)nc2cc(=O)[nH]n12)Nc1ccccc1Cl | -4% | 14%
COc1ccc(C2CC(c3ccccc3)=NN2c2ccc(N)cc2)cc1 (centres undefined) | -10% | 20µM*
COc1ccc(C2C(C#N)=C(N)N(c3ccccc3)C3=C2C(=O)CCC3)cc1Cn1cc([N+](=O)[O-])cn1 (centres undefined) | -1% | 20µM*
CC[C@H]1C(c2cccc(Cl)c2)=NN(c2ccccc2)[C@@H]1CO | 1% | -11%
Cc1ccc(C(=O)Oc2oc(-c3ccco3)nc2C=Nc2ccccc2)cc1 | 10µM* | 13µM*
COc1cc(/C=N/Nc2ccc3ccccc3c2)ccc1OC(=O)c1ccco1 | 0% | 25µM*
COc1cc(CCNC(=O)c2ccc3c(c2)c(C)c(C)n3Cc2cccc(C)c2)cc(OC)c1OC | -1% | -8%
CSc1cccc(-n2cc(-c3ccc4c(c3)OCO4)[nH]c2=O)c1 | -6% | 32µM*
CCc1cccc(C)c1NC(=O)CCCSc1nc2ccccc2s1 | -6% | -5%
CCC(C=C[C@@H]1OC(=O)C=C[C@H]1C)=C[C@H](C)CC=CC(C)=C[C@@H](C)C(=O)[C@@H](C)[C@H](O)[C@@H](C)CC(C)=CC(=O)O | 7% | u
COC(=O)c1c(NC(=O)c2nc(SCc3ccccc3C)ncc2Cl)sc2c1CCCC2 | 3% | 16%
Cc1oc2ccc(OCc3ccc(F)cc3)cc2c1C(=O)O | -3% | -12%
COc1ccc(Cl)cc1-c1nc(-c2ccc(Br)o2)no1 | 10% | 7.9µM*
O=[N+]([O-])c1ccc2c(c1)C(N1CCOCC1)/C(=C/COc1ccc3ccccc3c1Br)O2 (centres undefined) | -4% | 25µM*
Cc1ccc(Cl)cc1Nc1nc(-c2sc(NC(=O)c3cccc(Cl)c3)nc2C)cs1 | 11% | 4µM*
COc1ccc(COc2cc(-c3cccc(OC)c3)nc3ccc(NC(C)=O)cc23)cc1 | 1% | u
SMILES | Cruzain Triton | Cruzain inh noDet
O=Nc1ccc(Nc2ccccc2)cc1 | 7.1µM* | 7.9µM*
O=C1C(=C2CCCCC2)SC(=S)N1Cc1ccco1 | 20µM* | 16µM*
O=C(c1cnccn1)N1CCC2(CCCN(Cc3ccncc3)C2)CC1 | 3% | -1%
CCSc1nnc(NC(=O)c2csc3c2CCC(C)C3)s1 (centres undefined) | -2% | 13µM*
Cc1nn(-c2ccccc2)c(N2CCCC2)c1/C=N/NC(=S)Nc1ccccc1C(F)(F)F | -7% | u
COc1ccccc1NC(=O)c1c(NC(=O)c2ccco2)sc2c1CCC2 | -5% | 7.9µM*
CCOC(=O)c1cc(-c2ccccc2)n(-c2cccc(C(=O)N(C)c3ccc(C)cc3)c2)c1C | -4% | -4%
Cn1c(=O)c2c(-c3ccccc3)n(CCCO)cc2n(C)c1=O | 2% | -5%
Cc1cccc2sc(N(Cc3cccnc3)C(=O)C3COc4ccccc4O3)nc12 (centres undefined) | 0% | -8%
Cc1cc(NC(=O)c2cc(Cl)ccc2Cl)ccc1-c1cc2ccccc2oc1=O | -5% | 17%
Cc1ccccc1Cn1cnc2nc3c(cc2c1=O)CC(C)CC3 (centres undefined) | 6% | 25%
